Measurements reported in PubChem BioAssay (EPA / NIEHS).
Active and inactive are the calls of the source. The calls were made as follows: active = hit-call score of the fitted dose curve at least 0.9, where 1 is the maximum; inactive = score below 0.9.

Tests used:
[1] = read-out: TIMP metallopeptidase inhibitor 2 (TIMP2), TIMP2 (gene 7077); assay: BSK_KF3CT_TIMP2: BioMAP Diversity Plus: KF3CT Assay for TIMP metallopeptidase inhibitor 2 (TIMP2) Biomarker Activity (AID 2283071); settings: primary human keratinocytes with fibroblasts; actives raise or lower the signal
Outline: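 Co-culture of human primary keratinocytes and foreskin fibroblasts, measured 24 h after chemical dosing. TIMP-2 quantified by ELISA and fitted in both directions relative to DMSO. Cytotoxicity checked in parallel cultures by SRB total-protein staining.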

[2] = read-out: Transforming growth factor beta 1 (TGFb1), TGFB1 (gene 7040); assay: BSK_KF3CT_TGFb1: BioMAP Diversity Plus: KF3CT Assay for Transforming growth factor beta 1 (TGFb1) Biomarker Activity (AID 2283072); settings: primary human keratinocytes with fibroblasts; actives raise or lower the signal
Outline: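 Human keratinocyte/foreskin fibroblast co-culture; TGF-b1 measured by ELISA 24 h after dosing, fitted bidirectionally versus DMSO. Cytotoxicity checked in parallel cultures by total protein (SRB staining, 560 nm).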

[3] = read-out: C-C motif chemokine 2 (Homo sapiens) (UniProt P13500); assay: BSK_KF3CT_MCP1: BioMAP Diversity Plus: KF3CT Assay for Monocyte Chemoattractant Protein 1 (MCP1/CCL2) Biomarker Activity (AID 2283073); settings: primary human keratinocytes with fibroblasts; actives raise or lower the signal
Outline: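 Human keratinocyte–foreskin fibroblast co-culture; MCP-1 measured by ELISA 24 h after dosing. Bidirectional fit vs DMSO; cytotoxicity tracked by SRB total protein in parallel cultures.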

[4] = read-out: Matrix Metallopeptidase 9 (MMP9), MMP9 (gene 4318); assay: BSK_KF3CT_MMP9: BioMAP Diversity Plus: KF3CT Assay for Matrix Metallopeptidase 9 (MMP9) Biomarker Activity (AID 2283074); settings: primary human keratinocytes with fibroblasts; actives raise or lower the signal;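 as to AC50: MMP9 protein level quantified by ELISA in the co-culture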
Outline: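 Human keratinocyte and foreskin fibroblast co-culture exposed to chemicals for 24 h; MMP9 biomarker measured by ELISA, bidirectional fitting relative to DMSO; cytotoxicity tracked by SRB total protein staining in parallel cultures.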

[5] = read-out: CD40, CD40 (gene 958); assay: BSK_LPS_CD40: BioMAP Diversity Plus: LPS Assay for CD40 Biomarker Activity (AID 2283076); settings: primary human HUVEC with PBMC; actives raise or lower the signal
Outline: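 HUVEC plus PBMC co-culture stimulated with LPS; CD40 quantified by ELISA 24 h after compound dosing. Fitting was bidirectional relative to DMSO. SRB staining of parallel cultures flagged overt cytotoxicity.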

[6] = read-out: E-selectin (Homo sapiens) (UniProt P16581); assay: BSK_LPS_Eselectin: BioMAP Diversity Plus: LPS Assay for Eselectin Biomarker Activity (AID 2283077); settings: primary human HUVEC with PBMC; actives raise or lower the signal
Outline: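 Human umbilical vein endothelial cells co-cultured with PBMC under LPS stimulation; cell-surface E-selectin measured by ELISA 24 h after dosing. Change in either direction versus DMSO, with SRB total-protein staining in parallel cultures for cytotoxicity.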

[7] = read-out: Interleukin-8 (IL8), CXCL8 (gene 3576); assay: BSK_LPS_IL8: BioMAP Diversity Plus: LPS Assay for Interleukin-8 (IL8) Biomarker Activity (AID 2283078); settings: primary human HUVEC with PBMC; actives raise or lower the signal
Outline: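 Human umbilical vein endothelial cells co-cultured with PBMC, LPS-stimulated, exposed to compound for 24 h. IL-8 quantified by ELISA; fitted in both directions against DMSO, with SRB total-protein staining of parallel cultures for cytotoxicity.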

[8] = BSK_LPS_SRB: Viability Assessment in the BioMAP Diversity Plus: LPS Assay (AID 2283079); settings: primary human HUVEC with PBMC;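 also: total protein by sulforhodamine B absorbance as a cytotoxicity measure; measured one day after compound addition; fitted in both directions against DMSO so loss or gain of signal counts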
Outline: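 Co-culture of human umbilical vein endothelial cells and PBMC, read 24 h after dosing. Total protein by 0.1% SRB staining after 10% TCA fixation, absorbance at 560 nm; bidirectional fit against DMSO.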

[9] = read-out: Interleukin-1 alpha (IL1a), IL1A (gene 3552); assay: BSK_LPS_IL1a: BioMAP Diversity Plus: LPS Assay for Interleukin-1 alpha (IL1a) Biomarker Activity (AID 2283080); settings: primary human HUVEC with PBMC; actives raise or lower the signal
Outline: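 Human umbilical vein endothelial cells co-cultured with PBMC and stimulated with LPS; IL-1a measured by ELISA 24 h after dosing. Bidirectional fitting against DMSO; cytotoxicity checked by SRB staining in parallel cultures.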

[10] = read-out: Monocyte Chemoattractant Protein-1 (MCP1), CCL2 (gene 6347); assay: BSK_LPS_MCP1: BioMAP Diversity Plus: LPS Assay for Monocyte Chemoattractant Protein-1 (MCP1) Biomarker Activity (AID 2283081); settings: primary human HUVEC with PBMC; actives raise or lower the signal;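 as to AC50: secreted MCP-1 protein quantified by ELISA in culture supernatant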
Outline: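 Human umbilical vein endothelial cells co-cultured with PBMC, LPS-stimulated; secreted MCP-1 measured by ELISA 24 h after compound addition. Bidirectional curve fitting against DMSO baseline; SRB total-protein staining in parallel cultures for cytotoxicity.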

[11] = BSK_LPS_PGE2: BioMAP Diversity Plus: LPS Assay for Prostaglandin E2 (PGE2) Biomarker Activity (AID 2283082); settings: primary human HUVEC with PBMC; actives raise or lower the signal;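 as to AC50: secreted prostaglandin E2 measured by ELISA in LPS-stimulated co-culture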
Outline: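 HUVEC plus human PBMC co-culture stimulated with LPS; secreted PGE2 quantified by ELISA 24 h after chemical dosing. Activity fitted bidirectionally against DMSO baseline; parallel SRB staining (0.1% SRB after 10% TCA fixation, 560 nm) flags overt cytotoxicity.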

[12] = read-out: Macrophage colony-stimulating factor (MCSF), CSF1 (gene 1435); assay: BSK_LPS_MCSF: BioMAP Diversity Plus: LPS Assay for Macrophage colony-stimulating factor (MCSF) Biomarker Activity (AID 2283083); settings: primary human HUVEC with PBMC; actives raise or lower the signal
Outline: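 HUVEC–PBMC co-culture, M-CSF measured by ELISA 24 h after chemical dosing. Fitted in both directions relative to DMSO as negative control; overt cytotoxicity assessed by SRB total-protein staining in parallel cultures.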

[13] = read-out: Tumor necrosis factor (Homo sapiens) (UniProt P01375); assay: BSK_LPS_TNFa: BioMAP Diversity Plus: LPS Assay for Tumour Necrosis Factor alpha (TNFa) Biomarker Activity (AID 2283085); settings: primary human HUVEC with PBMC; actives raise or lower the signal
Outline: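 Human umbilical vein endothelial cells co-cultured with PBMC and stimulated with LPS. TNFa was measured by ELISA 24 h after chemical dosing, fitted bidirectionally relative to DMSO.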

[14] = read-out: Vascular cell adhesion molecule 1 (VCAM1), VCAM1 (gene 7412); assay: BSK_LPS_VCAM1: BioMAP Diversity Plus: LPS Assay for Vascular cell adhesion molecule 1 (VCAM1) Biomarker Activity (AID 2283086); settings: primary human HUVEC with PBMC; actives raise or lower the signal
Outline: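 Human umbilical vein endothelial cells co-cultured with PBMC and stimulated with LPS; VCAM-1 measured by ELISA 24 h after dosing. Bidirectional curve fitting against DMSO baseline; cytotoxicity tracked in parallel by SRB total-protein staining.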

[15] = read-out: CD40, CD40 (gene 958); assay: BSK_SAg_CD40: BioMAP Diversity Plus: SAg Assay for CD40 Biomarker Activity (AID 2283088); settings: primary human HUVEC with PBMC; actives raise or lower the signal
Outline: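 HUVEC plus PBMC co-culture, superantigen-activated, with CD40 read by ELISA 24 h after dosing. Curves fitted in both directions against DMSO. Overt cytotoxicity checked by parallel SRB total-protein staining.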

[16] = read-out: CD69, CD69 (gene 969); assay: BSK_SAg_CD69: BioMAP Diversity Plus: SAg Assay for CD69 Biomarker Activity (AID 2283089); settings: primary human HUVEC with PBMC; actives raise or lower the signal;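 as to AC50: cell surface CD69 protein quantified by ELISA with fluorescence detection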
Outline: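 HUVEC co-cultured with PBMC were dosed with chemical, and CD69 was measured by ELISA with fluorescence read-out 24 h later. Bidirectional curve fitting used DMSO as negative control and activity baseline.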

[17] = read-out: Monocyte Chemoattractant Protein-1 (MCP1), CCL2 (gene 6347); assay: BSK_SAg_MCP1: BioMAP Diversity Plus: SAg Assay for Monocyte Chemoattractant Protein-1 (MCP1) Biomarker Activity (AID 2283090); settings: primary human HUVEC with PBMC; actives raise or lower the signal
Outline: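 MCP-1 levels in the endothelial–PBMC SAg co-culture were quantified by ELISA at 24 h post-dosing; both increases and decreases versus DMSO scored. Cytotoxicity monitored by SRB total protein in parallel cultures.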

[18] = read-out: urokinase plasminogen activator (uPA), PLAU (gene 5328); assay: BSK_KF3CT_uPA: BioMAP Diversity Plus: KF3CT Assay for urokinase plasminogen activator (uPA) Biomarker Activity (AID 2283075); settings: primary human keratinocytes with fibroblasts; actives raise or lower the signal
Outline: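 Primary human keratinocyte/foreskin fibroblast co-culture exposed to chemical; uPA measured by ELISA at 24 h. Bidirectional fit versus DMSO, with parallel SRB total-protein staining for cytotoxicity.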

[19] = read-out: Tissue Factor, F3 (gene 2152); assay: BSK_LPS_TissueFactor: BioMAP Diversity Plus: LPS Assay for Tissue Factor Biomarker Activity (AID 2283084); settings: primary human HUVEC with PBMC; actives raise or lower the signal
Outline: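 Human umbilical vein endothelial cells co-cultured with PBMC were dosed with compound. Cell-surface CD142 was measured by ELISA 24 h later. Activity was fitted bidirectionally against DMSO, with SRB total-protein staining in parallel cultures for cytotoxicity.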

[20] = read-out: CD38, CD38 (gene 952); assay: BSK_SAg_CD38: BioMAP Diversity Plus: SAg Assay for CD38 Biomarker Activity (AID 2283087); settings: primary human HUVEC with PBMC; actives raise or lower the signal
Outline: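 Human HUVEC plus PBMC co-culture stimulated with superantigen; CD38 measured by ELISA 24 h after chemical dosing. Fluorescence read-out, bidirectional fit against DMSO; cytotoxicity tracked in parallel by SRB and Alamar Blue.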

Measured: AC50

Sequence of E-selectin (Homo sapiens) (P16581 whole entry, looked up): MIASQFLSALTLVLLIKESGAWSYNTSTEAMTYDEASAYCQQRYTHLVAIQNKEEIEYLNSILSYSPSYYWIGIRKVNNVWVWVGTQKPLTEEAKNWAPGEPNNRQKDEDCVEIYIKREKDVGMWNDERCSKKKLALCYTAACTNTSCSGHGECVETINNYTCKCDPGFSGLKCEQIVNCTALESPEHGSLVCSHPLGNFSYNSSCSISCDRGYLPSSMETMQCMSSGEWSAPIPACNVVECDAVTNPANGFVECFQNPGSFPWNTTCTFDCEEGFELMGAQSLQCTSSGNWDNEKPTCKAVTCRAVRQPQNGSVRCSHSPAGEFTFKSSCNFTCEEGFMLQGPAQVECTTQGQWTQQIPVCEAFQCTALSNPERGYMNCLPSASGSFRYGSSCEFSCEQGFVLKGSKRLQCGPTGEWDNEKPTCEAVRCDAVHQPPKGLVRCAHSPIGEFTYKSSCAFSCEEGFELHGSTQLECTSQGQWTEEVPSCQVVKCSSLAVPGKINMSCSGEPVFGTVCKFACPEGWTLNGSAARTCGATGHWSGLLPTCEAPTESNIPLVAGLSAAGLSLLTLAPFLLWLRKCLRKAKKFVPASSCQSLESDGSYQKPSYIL
Sequence of Tumor necrosis factor (Homo sapiens) (P01375 whole entry, looked up): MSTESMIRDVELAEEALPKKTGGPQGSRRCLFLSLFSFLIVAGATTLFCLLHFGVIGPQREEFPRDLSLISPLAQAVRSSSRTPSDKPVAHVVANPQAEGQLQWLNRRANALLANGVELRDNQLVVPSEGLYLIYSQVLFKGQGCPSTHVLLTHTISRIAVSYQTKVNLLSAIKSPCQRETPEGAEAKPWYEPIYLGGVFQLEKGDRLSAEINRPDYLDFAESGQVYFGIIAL

Clc1ccccc1C(c1ccccc1)(c1ccccc1)n1ccnc1
active: [1] 10 µM | [2] 6.57 µM | [3] 7.25 µM | [4] 5.43 µM | [5] 14.7 µM | [6] 30.7 µM | [7] 30.9 µM | [8] 23.1 µM | [9] 30.5 µM | [10] 29.7 µM | [11] 5.45 µM | [12] 28.3 µM | [13] 32.9 µM | [14] 22.4 µM | [15] 20 µM | [16] 24.3 µM | [17] 26.1 µM

C[C@]12CC[C@@H]3c4ccc(O)cc4CC[C@H]3[C@@H]1CCC2=O
active: [6] 0.122 µM
not listed: [12] | [20]
inactive: all other assays above

CCCOC(=O)c1cc(O)c(O)c(O)c1
active: [1] 1.49 µM | [2] 1.53 µM | [11] 4.97 µM | [17] 29 µM
not listed: [4] | [18] | [19] | [20]
inactive: all other assays above

CC(O)CC(C)(C)O (centres undefined)
not listed: [4] | [10] | [18]
inactive: all other assays above

O=C(OCCCCCCOC(=O)c1ccccc1)c1ccccc1
active: [11] 32.4 µM | [13] 4.86 µM
not listed: [4] | [10] | [12]
inactive: all other assays above

Cc1cccc2ccccc12
not listed: [4] | [12] | [20]
inactive: all other assays above

CC(C)(C)c1csc(-c2cc3cc(OCc4ccccc4CC(=O)O)ccc3o2)n1
inactive: [7] | [11]
active: [1] 20.3 µM | [2] 10.8 µM | [3] 20 µM | [18] 20.7 µM | [5] 20.7 µM | [6] 30.9 µM | [8] 20.9 µM | [9] 20.5 µM | [13] 17.7 µM | [14] 18.8 µM | [15] 19.1 µM | [16] 19.8 µM | [17] 29.9 µM

O=C(O)Cc1cc(I)c(Oc2ccc(O)c(I)c2)c(I)c1
active: [2] 29.9 µM | [13] 13 µM
not listed: [4] | [10] | [12] | [20]
inactive: all other assays above

Cc1cc2c(cc1C(F)(F)F)N(C(=O)Nc1ccc(Oc3cccnc3C)nc1)CC2
active: [1] 23.8 µM | [2] 23.6 µM | [5] 12.1 µM | [7] 2.7 µM | [9] 3.65 µM | [14] 14.4 µM | [20] 7.33 µM | [15] 18.4 µM
not listed: [4] | [10] | [12] | [18]
inactive: all other assays above

O=C(Nc1ccc(Cl)cc1)Nc1ccc(Cl)c(Cl)c1
inactive: [1] | [2] | [3] | [18]
active: [5] 2.42 µM | [6] 2.15 µM | [7] 1.74 µM | [8] 2.03 µM | [9] 3.86 µM | [10] 3.51 µM | [11] 1.9 µM | [12] 11.8 µM | [13] 3.23 µM | [14] 3.92 µM | [15] 3.04 µM | [16] 1.91 µM | [17] 3.32 µM

Oc1ccc2ccccc2c1
active: [5] 22.1 µM | [6] 16.1 µM | [11] 13.2 µM
not listed: [4] | [12] | [18] | [19]
inactive: all other assays above

COCC(C)OCC(C)OCC(C)O (centres undefined)
not listed: [4] | [12] | [18]
inactive: all other assays above
